Common to all, as to conditions: mRNA level, 48 h; actives raise or lower the signal
Read-out in test [1]: cysteine-aspartic acid protease (CASP8), CASP8 (gene 841)
Description: LTEA_HepaRG_CASP8: Life Technologies and Expression Analysis (LTEA) Assay for cysteine-aspartic acid protease (CASP8) using HepaRG (AID 2283480). Put shortly: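 qRT-PCR readout of CASP8 mRNA, normalized to three housekeeping genes, after 48 h chemical exposure of HepaRG cells; 8-point half-log series, top 100 uM, 0.5% DMSO vehicle. Bidirectional curve fitting against DMSO baseline.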

Read-out in test [2]: Cytochrome P450 (CYP2B6), CYP2B6 (gene 1555)
The experiment in a line: LTEA_HepaRG_CYP2B6: Life Technologies and Expression Analysis (LTEA) Assay for Cytochrome P450 (CYP2B6) using HepaRG (AID 2283481). Put shortly: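 Using 48 h treatment of HepaRG cells in serum-free induction medium, concentrations spanned half-log steps from 100 uM in 0.5% DMSO vehicle. CYP2B6 mRNA induction or loss is scored by qRT-PCR against DMSO.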

Read-out in test [3]: Cytochrome P450 2C19 (Homo sapiens) (UniProt P33261)
Description: LTEA_HepaRG_CYP2C19: Life Technologies and Expression Analysis (LTEA) Assay for CYP2C19 using HepaRG (AID 2283482). Put shortly: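 Human HepaRG liver cells received test chemicals for 48 h (highest 100 uM, half-log dilutions in 0.5% DMSO). CYP2C19 mRNA induction or loss is read by multiplexed qRT-PCR and fitted in both directions versus vehicle.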

Read-out in test [4]: CYP2C8 (gene 1558)
Description: LTEA_HepaRG_CYP2C8: Life Technologies and Expression Analysis (LTEA) Assay for CYP2C8 using HepaRG (AID 2283483). The procedure, abridged:
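HepaRG (human liver line), 48 h chemical exposure, 8-pt half-log series from 100 uM, 0.5% DMSO vehicle. Readout: CYP2C8 transcript by qRT-PCR, housekeeping-normalized. Bidirectional fit vs DMSO baseline.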

Read-out in test [5]: CYP2C9 (gene 1559)
Description: LTEA_HepaRG_CYP2C9: Life Technologies and Expression Analysis (LTEA) Assay for CYP2C9 using HepaRG (AID 2283484). The procedure, abridged:
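HepaRG, 48 h dosing, 8-pt half-log series, top 100 uM, 0.5% DMSO vehicle. Read-out: CYP2C9 transcript by TaqMan qRT-PCR, housekeeping-normalized (ACTB/GAPDH/POLR2A). Gain or loss fitted vs DMSO baseline.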

Read-out in test [6]: CYP2E1 (gene 1571)
Description: LTEA_HepaRG_CYP2E1: Life Technologies and Expression Analysis (LTEA) Assay for CYP2E1 using HepaRG (AID 2283485). Put shortly: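 Readout is qRT-PCR of CYP2E1 mRNA, normalized to three housekeeping genes and fitted bidirectionally against 0.5% DMSO. HepaRG cells were dosed 48 h at eight concentrations, highest 100 uM with half-log dilutions.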

Read-out in test [7]: CYP4A11 (gene 1579)
Description: LTEA_HepaRG_CYP4A11: Life Technologies and Expression Analysis (LTEA) Assay for CYP4A11 using HepaRG (AID 2283486). Put shortly: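 Readout is CYP4A11 mRNA induction or suppression (qRT-PCR, ACTB/GAPDH/POLR2A normalization) in human HepaRG cells after 48 h chemical treatment, concentrations to 100 uM in 0.5% DMSO, fitted bidirectionally against vehicle.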

Read-out in test [8]: Cytochrome P450 3A4 (Homo sapiens) (UniProt P08684)
The experiment in a line: LTEA_HepaRG_CYP3A4: Life Technologies and Expression Analysis (LTEA) Assay for CYP3A4 using HepaRG (AID 2283487). The procedure, abridged:
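In a human hepatic line (HepaRG), duplicate wells were treated 48 h with up to 100 uM chemical in half-log dilutions. Endpoint: CYP3A4 mRNA induction or loss relative to 0.5% DMSO vehicle, by qRT-PCR.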

Read-out in test [9]: DNA damage-inducible transcript 3 (DDIT3), DDIT3 (gene 1649)
Description: LTEA_HepaRG_DDIT3: Life Technologies and Expression Analysis (LTEA) Assay for DNA damage-inducible transcript 3 (DDIT3) using HepaRG (AID 2283488). Put shortly: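 Cells are human HepaRG liver cells treated for 48 h with eight half-log concentrations up to 100 uM in 0.5% DMSO. Transcript levels come from qRT-PCR normalized to three housekeeping genes, with activity fitted in both directions relative to vehicle.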

Read-out in test [10]: Cytochrome P450 (CYP1A2), CYP1A2 (gene 1544)
Description: LTEA_HepaRG_CYP1A2: Life Technologies and Expression Analysis (LTEA) Assay for Cytochrome P450 (CYP1A2) using HepaRG (AID 2283479). The procedure, abridged:
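Assesses CYP1A2 mRNA in human HepaRG liver cells after 48 h chemical exposure at up to 100 uM. Values come from qRT-PCR with bidirectional curve fitting relative to DMSO.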

Calls of active or inactive are those of the source. The calls were made as follows: active = hit-call score of the fitted dose curve at least 0.9, where 1 is the maximum; inactive = score below 0.9.

Sequence of Cytochrome P450 2C19 (Homo sapiens) (P33261 whole entry, looked up): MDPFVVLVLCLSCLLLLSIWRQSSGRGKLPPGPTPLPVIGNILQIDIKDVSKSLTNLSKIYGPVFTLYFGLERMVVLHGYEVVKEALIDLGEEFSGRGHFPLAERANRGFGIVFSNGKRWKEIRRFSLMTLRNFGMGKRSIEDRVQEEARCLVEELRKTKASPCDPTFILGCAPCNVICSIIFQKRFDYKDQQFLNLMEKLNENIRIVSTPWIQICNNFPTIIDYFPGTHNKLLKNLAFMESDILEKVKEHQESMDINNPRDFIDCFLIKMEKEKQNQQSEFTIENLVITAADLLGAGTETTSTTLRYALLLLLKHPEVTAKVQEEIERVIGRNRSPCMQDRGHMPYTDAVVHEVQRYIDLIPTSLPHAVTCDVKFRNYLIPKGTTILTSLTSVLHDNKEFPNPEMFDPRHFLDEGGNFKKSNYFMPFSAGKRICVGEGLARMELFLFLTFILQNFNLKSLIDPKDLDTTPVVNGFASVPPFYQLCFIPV
Sequence of Cytochrome P450 3A4 (Homo sapiens) (P08684 whole entry, looked up): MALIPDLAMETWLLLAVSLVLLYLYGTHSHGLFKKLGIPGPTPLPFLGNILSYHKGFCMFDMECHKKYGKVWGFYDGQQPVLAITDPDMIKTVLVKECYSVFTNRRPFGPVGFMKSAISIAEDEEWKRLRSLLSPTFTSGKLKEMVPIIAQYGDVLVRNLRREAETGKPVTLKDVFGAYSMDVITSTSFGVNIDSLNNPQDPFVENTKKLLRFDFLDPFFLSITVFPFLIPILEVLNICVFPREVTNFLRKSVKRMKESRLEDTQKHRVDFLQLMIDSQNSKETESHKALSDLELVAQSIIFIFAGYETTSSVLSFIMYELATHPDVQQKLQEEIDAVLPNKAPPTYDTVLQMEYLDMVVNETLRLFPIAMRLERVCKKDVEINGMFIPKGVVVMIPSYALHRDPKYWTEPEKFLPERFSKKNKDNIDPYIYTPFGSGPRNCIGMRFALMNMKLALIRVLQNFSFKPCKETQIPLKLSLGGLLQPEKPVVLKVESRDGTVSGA

Broadly, the AC50 is the concentration at which the activity in the assay is half-maximal. As to `C=C(C)C(=O)OCCC(F)(F)C(F)(F)C(F)(F)C(F)(F)C(F)(F)C(F)(F)F`, the call in test [1], in test [3], in [4], in [5], in test [7] and in test [8] was inactive. For the same molecule, the outcome in [9] was inactive. For the same molecule, the AC50 was 11.8 µM (active) in test [2] and 20.1 µM (active) in [6].

Consider `CC(C)(C)c1cccc(C(C)(C)C)c1O`, for which the call in test [10], in test [1], in test [2], in test [4], in test [5] and in test [6] was inactive. The result in [8] was inactive. In test [9], the concentration at half-maximal activity (AC50) was 12.2 µM (active).

On to `CCc1nn(C2CCCCC2)c2cc(C3(C#N)CCC(C(=O)O)CC3)ccc12` (stereo not drawn), for which the call in [1] was inactive. In addition, the AC50 was 82.8 µM (active) in [2]; 79.8 µM (active) in test [4]; 63.4 µM (active) in test [5]; 60.6 µM (active) in test [6]; 50.6 µM (active) in [7]; 82.2 µM (active) in [8]. Moreover, in test [9], the half-maximal activity concentration (AC50) is 77.5 µM (active).

Consider `CN1CCC[C@H]1c1cccnc1`, for which the result in test [1], in test [2], in test [4], in test [6], in [7] and in test [8] was inactive. In addition, the result in test [9] was inactive.

As to `CCCCCCCCCCCCc1ccccc1S(=O)(=O)O`, the molecule was called inactive in [1]. Further, the AC50 in test [2] was 84.5 µM (active); in test [3] it was 87.3 µM (active); in test [4], 82.3 µM (active); in test [5], 83.3 µM (active); in [6] it was 78.3 µM (active); in [7], 80.7 µM (active). Besides, the half-maximal activity concentration (AC50) in test [8] was 89.6 µM (active); in test [9] it was 62.1 µM (active).

Consider `NC(=O)N(O)[C@@H]1C=C[C@H](Oc2cccc(Oc3ccc(F)cc3)c2)C1`, for which the result in [1] was inactive. For the same molecule, the half-maximal activity concentration (AC50) is 34.4 µM (active) in test [2]; 27.3 µM (active) in [4]; 58.8 µM (active) in test [5]; 32.1 µM (active) in [6]; 30.8 µM (active) in test [7]; 72.1 µM (active) in test [8]. The AC50 in test [9] was 35.1 µM (active).

Turning to `CCc1ccc(CCOc2ccc(CC3SC(=O)NC3=O)cc2)nc1` (stereo not drawn), the molecule was called inactive in test [1]. Also, the AC50 was 92.5 µM (active) in [2]; 88.4 µM (active) in test [4]; 77.6 µM (active) in test [5]; 48.5 µM (active) in [6]; 85.9 µM (active) in test [7]; 91.3 µM (active) in test [9].

In the case of `OC1CCCCC1`, the molecule was called inactive in test [1], in [2], in test [3], in [4], in test [5] and in test [6]. Further, the molecule was classed as inactive in test [7], in [8] and in test [9].

Regarding `Cc1oc(-c2ccccc2)nc1CCOc1ccc(C[C@H](Nc2ccccc2C(=O)c2ccccc2)C(=O)O)cc1`, the AC50 in [1] was 32.1 µM (active); in test [2], 18.5 µM (active); in test [4] it was 25.2 µM (active); in [5], 22.5 µM (active); in [6], 17.1 µM (active); in test [7], 28.1 µM (active). In addition, the results for the concentration at half-maximal activity (AC50) in [8] and in test [9] were 12.7 µM (active) and 14.1 µM (active), respectively.

As to `CCCOC(=O)c1ccc(O)cc1`, the molecule was called inactive in test [1], in test [2], in test [4], in test [5], in [6] and in [7]. In addition, in [9], the molecule was classed as inactive.

On to `Oc1cc2ccccc2c2ccccc12`, for which the call in test [1], in [2], in test [4], in test [5], in test [6] and in test [7] was inactive. The call in test [8] and in [9] was inactive.

As for `CC(C)(C)CC(C)(C)c1ccc(O)c(-n2nc3ccccc3n2)c1`, the molecule was classed as inactive in test [1], in [4], in test [5] and in test [9]. Further, the AC50 in [2] is 13.1 µM (active); in test [3], 12.7 µM (active); in test [6], 58.2 µM (active); in test [7], 50 µM (active).

Turning to `CN1CCN(c2ccccc2/C=C2\SCCN(c3ccc(Cl)c(Cl)c3)C2=O)CC1`, the concentration at half-maximal activity (AC50) was 93.4 µM (active) in test [1]; 50 µM (active) in test [2]; 12.8 µM (active) in test [6]; 17.4 µM (active) in test [7]; 50 µM (active) in test [9]. The result in [4], in test [5] and in test [8] was inactive.

On to `CCOC(=O)CC(O)(CC(=O)OCC)C(=O)OCC`, for which the molecule was called inactive in [1], in test [2], in test [4], in test [5], in test [6] and in test [7]. Also, the molecule was classed as inactive in test [8] and in test [9].

As to `CC(O)CO` (stereo not drawn), the outcome in test [1], in [2], in test [4], in test [5], in test [6] and in test [7] was inactive. For the same molecule, the result in [8] and in test [9] was inactive.

Regarding `Nc1cccc2c(N)cccc12`, the outcome in test [1], in test [4], in test [5], in [8] and in [9] was inactive. The concentration at half-maximal activity (AC50) in [2] was 2.68 µM (active); in [6], 50 µM (active); in test [7], 50 µM (active).

These data come from PubChem BioAssay (EPA / NIEHS).
